Consider 27 compounds from PubChem BioAssay (NCATS).

Assay [1] has as its target Glutathione peroxidase 1 (Homo sapiens) (UniProt P07203). The experiment in a line: Primary qHTS Assay for Inhibitors of Recombinant Selenoprotein Glutathione Peroxidase 1 (GPX1) (AID 1845191). For activity, negative = inhibition: % is set by controls: 0 for no effect and ±100 for the full control effect. Note: nearly all actives have a fitted effect of over 65% in size. Note: potency is the fitted concentration of half-maximal effect. In outline:
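GPX1 10 nM, GR 100 nM, GSH 1 mM, NADPH 0.5 mM, CHP 0.5 mM (final). 30-min cpd preincubation, RT. Ex340/Em450 read t=0, t=15 min.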
A general note: qHTS replaces the single test concentration by a dilution series.

Assay [2] has as its target Phospholipid hydroperoxide glutathione peroxidase GPX4 (Homo sapiens) (UniProt P36969). As to the kind of experiment: Primary qHTS Assay for Inhibitors of Recombinant Selenoprotein Glutathione Peroxidase 4 (GPX4) (AID 1845192). For activity change, negative = inhibition: series mostly up to about 50 µM; % is set by controls: 0 for no effect and ±100 for the full control effect. Note: nearly all actives have a fitted effect of over 65% in size. In outline:
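qHTS, GR-coupled: GPX4 200 nM + cpd 30 min RT → GSH 1 mM, NADPH 0.5 mM, GR 100 nM → CHP 0.5 mM start; fluor 340/450 at t0 and t15 min; no-enzyme wells as control.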

The target of assay [3] is Luciferin 4-monooxygenase (Photinus pyralis) (UniProt P08659). The experiment in a line: Primary firefly luciferase (FLuc) qHTS assay for identification of artifact compounds. (AID 1845220).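 For activity change, negative = inhibition: series mostly up to about 54 µM; plate controls were DMSO vehicle for no effect and no enzyme for full effect.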 Note: nearly all actives have a fitted effect of over 60% in size. Note: potency is the fitted concentration of half-maximal effect. In outline: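 In this counter-screen for luciferase artifacts, test compounds met substrate (10 uM each luciferin and ATP) before 10 nM enzyme started the reaction. Light output was measured 5 min later.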

The nature of assay [4]: Primary fluorescence-based thiol-reactive (MSTI) qHTS assay for identification of artifact compounds. (AID 1845221).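 For activity change, negative = thiol reactive: series mostly up to about 54 µM; thiol-reactive compounds lower the probe fluorescence signal.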 Note: nearly all actives have a fitted effect of over 65% in size. Note: potency is the fitted concentration of half-maximal effect. In outline: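 qHTS titration of compound; 4 uM MSTI, PBS pH 7.4, 2% DMSO; 1 h RT, dark; fluorescence 525/598 nm; normalized to Acetyl-MSTI and MSTI; 4-parameter Hill fit.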
Assay [5] concerns Nanoluciferase (engineered Oplophorus gracilirostris luciferase). The experiment in a line: Primary Nanoluciferase (NLuc) qHTS assay for identification of artifact compounds. (AID 1845222).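 Note: NLuc secreted into diluted conditioned medium of S16 cells; series mostly up to about 54 µM.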 In outline:
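Using secreted nanoluciferase in S16 culture medium (0.22 um filtered, 1:55 dilution), compounds were preincubated 15 min at RT. Signal was generated with Nano-Glo reagent (1:100) over 5 min.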

The structures appear in SMILES notation. Several values for one entry are separate records, joined by “and”; a condition that tells them apart may be missing. Identical values can stand only once. Inconclusive results are not listed. Some compounds were tested as several samples or in several runs, with calls that do not always agree. Activity calls are given as the source filed them. Calls come from the whole dose curve; as a rule, active = well fitted curve in the direction sought with a large enough effect; inconclusive = small, poorly fitted or top-dose-only effect, or another doubt; inactive = no such curve, though single readings can be large; an effect the other way counts as inactive or inconclusive.

Chain of Phospholipid hydroperoxide glutathione peroxidase GPX4 (Homo sapiens) (P36969 whole entry, looked up): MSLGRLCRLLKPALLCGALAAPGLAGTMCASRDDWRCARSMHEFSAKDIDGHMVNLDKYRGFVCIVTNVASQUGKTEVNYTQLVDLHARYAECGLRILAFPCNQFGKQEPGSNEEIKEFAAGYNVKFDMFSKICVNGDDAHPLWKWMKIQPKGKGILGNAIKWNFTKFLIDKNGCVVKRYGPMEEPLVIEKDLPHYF
Chain of Glutathione peroxidase 1 (Homo sapiens) (P07203 whole entry, looked up): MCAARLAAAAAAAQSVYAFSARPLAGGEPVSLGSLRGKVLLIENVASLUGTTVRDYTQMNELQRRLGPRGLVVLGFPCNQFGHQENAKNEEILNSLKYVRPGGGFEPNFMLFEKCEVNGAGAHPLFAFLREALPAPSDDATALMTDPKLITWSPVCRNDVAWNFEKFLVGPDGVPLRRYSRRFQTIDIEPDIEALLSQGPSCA

With `C=C[C@]1(C)C[C@H](O)[C@H]2C(=C)C(=O)O[C@@H]2[C@H]1C(=C)CO`, the Potency result in assay [1], in assay [2], in assay [3], in assay [4] and in assay [5] was “inactive” each time.
For `O=c1[nH]c2cccc(N3CCN(Cc4ccc(-c5ccccc5)cc4)CC3)c2o1`, the Potency entry in assay [1], in assay [2], in assay [3], in assay [4] and in assay [5] was “inactive” in each case.
Take `CN1CCN(C2CCN(C(=O)Nc3cc(Oc4ccc(NC(=O)C5(C(=O)Nc6ccc(F)cc6)CC5)c(F)c4)ccn3)CC2)CC1`: the Potency result in assay [1], in assay [2], in assay [3], in assay [4] and in assay [5] was “inactive” in each case.
In the case of `Cc1ccc(C)c(NS(=O)(=O)c2cc(C(=O)Nc3ccccc3-c3ccccc3)ccc2C)c1`, the Potency result in assay [1], in assay [2], in assay [3], in assay [4] and in assay [5] was “inactive” throughout.
For the compound `C=C(CCC1C(C)(O)CCC2C(C)(C)C(O)CCC12C)C(O)CO` (stereo not given), the Potency entry in assay [1], in assay [2], in assay [3] and in assay [5] was “inactive” each time. For the same compound, the Potency in assay [4] is 13.1 µM (active).
`COc1ccc(NC(=O)c2ccc(-c3ccc(C(=N)N)cc3C)cc2)cc1N1CCN(C)CC1`: the Potency entry in assay [1], in assay [2], in assay [3], in assay [4] and in assay [5] was “inactive” throughout.
As to `CO[C@H]1[C@@H](O)[C@H](O[C@H]2CC[C@@]3(C)C(CCC4C3CC[C@]35COC6(COC(=O)C6)C3CCC45O)C2)O[C@@H](C)[C@@H]1OC1OC(CO)C(OC2OC(CO)C(O)C(O)C2O)C(O)C1O` (stereo not given in full), the Potency result in assay [1] and in assay [2] was “inactive” throughout. In assay [3], the activity change, negative = inhibition is -4.26% [at 11.6 µM] (inactive). Further, the activity change, negative = thiol reactive in assay [4] was 77.5% [at 11.5 µM] (inactive). Also, the activity, negative = inhibition in assay [5] is -0.128% [at 11.6 µM] (inactive).
`CNS(=O)(=O)c1ccccc1Nc1nc(Nc2ccc(N3CCN(C)CC3)cc2OC)ncc1Br`: the Potency entry in assay [1], in assay [2], in assay [3] and in assay [5] was “inactive” throughout. Moreover, the Potency in assay [4] was 2.67 µM (active).
`CCCOc1ccc(S(=O)(=O)N2CCN(CCO)CC2)cc1-c1nc2c(CCC)cn(CC)c2c(=O)[nH]1`: the Potency entry in assay [1], in assay [2], in assay [3], in assay [4] and in assay [5] was “inactive” each time.
With `Cc1csc2c(N[C@@H](C)CN3CCN(S(=O)(=O)c4ccc(Cl)c(Cl)c4)CC3)ncnc12`, the Potency result in assay [1], in assay [2], in assay [3], in assay [4] and in assay [5] was “inactive” each time.
Regarding `C[C@@H](Nc1ncnc2[nH]c(-c3ccc(O)cc3)cc12)c1ccccc1`, the Potency result in assay [1], in assay [2], in assay [3] and in assay [5] was “inactive” each time. In assay [4], the Potency is 1.34 µM (active).
Take `CCCN(CCc1ccsc1)C1CCc2c(O)cccc2C1` (stereo not given): the Potency result in assay [1], in assay [2], in assay [3], in assay [4] and in assay [5] was “inactive” throughout.
On to `Cn1cc(-c2ccc3c(c2)CCN3C(=O)Cc2cccc(C(F)(F)F)c2)c2c(N)ncnc21`, for which the Potency result in assay [1] was “inactive and 18.3 µM (active)”; in assay [4], 29.9 µM (active). In addition, the Potency entry in assay [2], in assay [3] and in assay [5] was “inactive” in each case.
Turning to `COc1ccc(S(=O)(=O)N2CCC[C@H]2C(=O)Nc2cc(C)cc(C)c2)cc1`, the Potency result in assay [1], in assay [2], in assay [3], in assay [4] and in assay [5] was “inactive” in each case.
Regarding `CCC(C)C1NC(=O)C(Cc2ccccc2)NC(=O)C(CCCCCC(=O)C(O)CO)NC(=O)C2CCCCN2C1=O` (stereo not given), the Potency entry in assay [1], in assay [2], in assay [3], in assay [4] and in assay [5] was “inactive” in each case.
`Cc1cc(C)cc(-c2cnc3cc(Cl)c(-c4cccc(O)c4)cc3c2OCCCN)c1`: the Potency result in assay [1], in assay [2], in assay [3], in assay [4] and in assay [5] was “inactive” in each case.
Consider `Cc1cc(C)nc(SCC(=O)Nc2ncc(Cc3cccc4ccccc34)s2)n1`, for which the Potency entry in assay [1], in assay [2], in assay [3], in assay [4] and in assay [5] was “inactive” each time.
Turning to `OC[C@H]1O[C@@H](OC/C=C/c2ccc(O)cc2)[C@H](O)[C@@H](O)[C@@H]1O`, the Potency result in assay [1], in assay [2], in assay [3], in assay [4] and in assay [5] was “inactive” each time.
Take `Cc1nc2ccc(-n3ncc(C(=O)c4cc5ccccc5[nH]4)c3N)cc2[nH]1`: the Potency result in assay [1], in assay [2], in assay [4] and in assay [5] was “inactive” throughout. Moreover, the Potency in assay [3] was 3.38 µM (active).
Consider `N#Cc1ccc(O[C@@H]2c3ccccc3C[C@H]2N2CCC[C@@H](N)C2)c(Cl)c1`, for which the Potency result in assay [1], in assay [2], in assay [3], in assay [4] and in assay [5] was “inactive” in each case.
As for `C[C@H]1[C@H](/C=C/c2ccc(-c3ccccc3C#N)cn2)[C@@H]2[C@@H](C)OC(=O)[C@@H]2C[C@@H]1C`, the Potency entry in assay [1], in assay [2], in assay [3], in assay [4] and in assay [5] was “inactive” in each case.
With `CC#C[C@@H](CC(=O)O)c1ccc(OCc2ccc(CN3CCC4(C=Cc5ccccc54)CC3)s2)cc1`, the Potency result in assay [1], in assay [2], in assay [3], in assay [4] and in assay [5] was “inactive” throughout.
As for `Nc1nc2c(ncn2C2OC3COP(=O)(O)OC3C2O)c(=O)[nH]1` (stereo not given), the Potency entry in assay [1], in assay [2], in assay [3], in assay [4] and in assay [5] was “inactive” throughout.
Turning to `C=C1C(=O)O[C@@H]2[C@H]3C(C)=CC(=O)C3=C(C)CC[C@@H]12`, the Potency entry in assay [1], in assay [2], in assay [3], in assay [4] and in assay [5] was “inactive” in each case.
Turning to `COc1ccc(C#Cc2ccc(C(=O)N3CCC[C@@H](CO)C3)cc2)cc1`, the Potency result in assay [1], in assay [2], in assay [3], in assay [4] and in assay [5] was “inactive” in each case.
In the case of `COC(=O)N1CCC(n2ncc3c(N4CCOCC4)nc(-c4ccc(NC(=O)NC5CC5)cc4)nc32)CC1`, the Potency result in assay [1], in assay [2], in assay [3], in assay [4] and in assay [5] was “inactive” each time.
For `CCN(Cc1ccccc1)C(=O)Cn1c(=O)n(C)c2cnc(-c3ccccc3)nc21`, the Potency result in assay [1], in assay [2], in assay [3], in assay [4] and in assay [5] was “inactive” in each case.
